Among the test systems are SR leukemia; RPMI-8226 leukemia; OVCAR-8 ovarian; OVCAR-5 ovarian; OVCAR-4 ovarian; SK-OV-3 ovarian; IGROV1 ovarian; OVCAR-3 ovarian; HS 578T breast; NCI/ADR-RES ovarian; T-47D breast; BT-549 breast; MDA-MB-435 melanoma; SW-620 colon; MCF7 breast; HCT-116 colon; HCC-2998 colon; KM12 colon.
Holding throughout (test): NCI-60 one-dose screen, 48 h (100 = growth as untreated, 0 = no growth, -100 = all killed)
Conditions in all cases: 10 µM unless noted

Several values for one entry are separate records, joined by “and”; a condition that tells them apart may be missing. Identical values can stand only once. This is part of a sample that, as a whole, favours compounds with a hit. Of some 83,000 tested, about 20% had one in any assay.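 Testing used 96-well plates and a 48-hour single-concentration exposure. Example: -40 means 40% of the starting cells died.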 Unmarked numbers belong to inactive results. Activity calls are given as the source filed them. The calls were made as follows: active = growth percent below 10; inactive = the rest.

Turning to `Cc1ccc(-c2nc3nc(-c4ccccc4)nc(N4CCCNCC4)c3o2)cc1`, the growth with SR leukemia is -49.7% (active); in the experiment on RPMI-8226 leukemia, -55% (active); with OVCAR-8 ovarian, -48.4% (active); with OVCAR-5 ovarian, -32.4% (active); with OVCAR-4 ovarian, -52.3% (active); with SK-OV-3 ovarian it was 79.9%. For the same compound, the growth in the experiment on IGROV1 ovarian is -73.8% (active); in the experiment on OVCAR-3 ovarian it was -81.7% (active); in the experiment with HS 578T breast, -18.1% (active); in the experiment on NCI/ADR-RES ovarian, -29.8% (active); in the experiment on T-47D breast it was -45% (active); in the experiment on BT-549 breast it was 18%. In addition, the growth was -83.1% (active) with MDA-MB-435 melanoma; -57.5% (active) in the experiment with SW-620 colon; -78.4% (active) in the experiment on MCF7 breast; -71.4% (active) with HCT-116 colon; -74.9% (active) in the experiment with HCC-2998 colon; -92.3% (active) with KM12 colon.
Regarding `O=C(CN1C(=O)S/C(=C\C(Cl)=C\c2ccccc2)C1=O)NC1C=CS(=O)(=O)C1` (stereo unspecified), the growth was 6.39% (active) with SR leukemia; 0.667% (active) with RPMI-8226 leukemia; 4.68% (active) with OVCAR-8 ovarian; 44.2% in the experiment with OVCAR-5 ovarian; 39.4% with OVCAR-4 ovarian; 98.8% in the experiment with SK-OV-3 ovarian. In addition, the growth was -16.1% (active) with IGROV1 ovarian; -12.6% (active) in the experiment with OVCAR-3 ovarian; 51.7% in the experiment on HS 578T breast; 24.7% with NCI/ADR-RES ovarian; 4.56% (active) in the experiment on T-47D breast; 2.33% (active) in the experiment on BT-549 breast. For the same compound, the growth with MDA-MB-435 melanoma is -31.4% (active); in the experiment with SW-620 colon, -36.4% (active); in the experiment on MCF7 breast, 11.1%; in the experiment with HCT-116 colon, -62.3% (active); in the experiment with HCC-2998 colon it was 65.6%; in the experiment with KM12 colon it was 16.4%.
`Cc1n(Cc2ccc3ccccc3c2)c(Cl)c(Cl)[n+]1Cc1ccc2ccccc2c1`: the growth in the experiment on SR leukemia was 6.73% (active); in the experiment with RPMI-8226 leukemia, -16.8% (active); in the experiment with OVCAR-8 ovarian, 19.1%; in the experiment with OVCAR-5 ovarian it was 51.1%; in the experiment on OVCAR-4 ovarian, 3.21% (active); in the experiment on SK-OV-3 ovarian, 65.5%. For the same compound, the growth is -8.24% (active) in the experiment on IGROV1 ovarian; 5.54% (active) with OVCAR-3 ovarian; 46.6% with HS 578T breast; 98.8% in the experiment with NCI/ADR-RES ovarian; 10.3% with T-47D breast; 26.8% in the experiment with BT-549 breast. For the same compound, the growth in the experiment with MDA-MB-435 melanoma was -2.29% (active); in the experiment with SW-620 colon it was 40.5%; in the experiment on MCF7 breast, 21.4%; in the experiment with HCT-116 colon it was 18.2%; with HCC-2998 colon it was 17.3%; with KM12 colon, 0.454% (active).
Consider `Nc1nc(Cl)nc2c1ncn2C1OC(CO)C(O)C1O` (stereo unspecified), for which the growth with SR leukemia is 56.8%; in the experiment on RPMI-8226 leukemia, 104% and 96.1%; in the experiment on OVCAR-8 ovarian, 22.9% and 29.3%; in the experiment with OVCAR-5 ovarian, 90% and 105%; in the experiment with OVCAR-4 ovarian, 94.4% and 87%; in the experiment with SK-OV-3 ovarian, 41.3% and 68.1%. For the same compound, the growth is 78.9% and 75.1% with IGROV1 ovarian; 86.9% in the experiment on OVCAR-3 ovarian; 108% in the experiment with HS 578T breast; 29.6% and 40.2% in the experiment on NCI/ADR-RES ovarian; 93.5% and 107% with T-47D breast; 40.2% in the experiment with BT-549 breast. Also, the growth in the experiment on MDA-MB-435 melanoma is 49.2% and 53.5%; in the experiment with SW-620 colon, 66.5% and 72.8%; with MCF7 breast, 37.8% and 33.8%; in the experiment with HCT-116 colon, 41.9% and 43%; with HCC-2998 colon, 51% and 51.7%; in the experiment on KM12 colon it was 60.1% and 86.2%.
For `CCCN1C(=O)/C(=c2\sc3n(c2=O)NC2C(N=3)N(CC)C(=O)N2CC)c2ccccc21` (stereo unspecified), the growth with SR leukemia is 30.6%; in the experiment on RPMI-8226 leukemia it was 45.5%; in the experiment with OVCAR-8 ovarian, 35.7%; in the experiment with OVCAR-5 ovarian, 39.6%; in the experiment with OVCAR-4 ovarian, 63%; in the experiment on SK-OV-3 ovarian it was 63.6%. For the same compound, the growth in the experiment on IGROV1 ovarian was 38.9%; in the experiment with OVCAR-3 ovarian, 9.19% (active); in the experiment with HS 578T breast, 27.8%; with NCI/ADR-RES ovarian, 8.06% (active); with T-47D breast it was 26.2%; in the experiment on BT-549 breast, 62.8%. In addition, the growth in the experiment on MDA-MB-435 melanoma was -10.6% (active); with SW-620 colon it was 31.5%; with MCF7 breast it was 17.5%; with HCT-116 colon, 15.6%; with HCC-2998 colon, 30.4%; in the experiment on KM12 colon, 30.3%.
Take `CC1(C)C(N)=Nc2cc(OCCCCN3Cc4ccccc4C3)c(OCC3CC3)cc21`: the growth is 93.4% in the experiment with SR leukemia; 100% with RPMI-8226 leukemia; 76.2% in the experiment with OVCAR-8 ovarian; 80.3% in the experiment with OVCAR-5 ovarian; 82.6% in the experiment with OVCAR-4 ovarian; 89% with SK-OV-3 ovarian. For the same compound, the growth in the experiment with IGROV1 ovarian was 79.4%; in the experiment with OVCAR-3 ovarian, 78%; in the experiment with HS 578T breast, 88.3%; in the experiment on NCI/ADR-RES ovarian, 92.6%; in the experiment on T-47D breast it was 37.7%; with BT-549 breast, 83.7%. Moreover, the growth in the experiment with MDA-MB-435 melanoma was 71.9%; in the experiment with SW-620 colon, 92.8%; with MCF7 breast it was 48.5%; in the experiment with HCT-116 colon it was 47%; in the experiment on HCC-2998 colon, -0.545% (active); with KM12 colon, 96%.
With `CCCN1C(=O)/C(=c2\sc3n(c2=O)C2C(NN=3)N(CC)C(=O)N2CC)c2ccccc21` (stereo unspecified), the growth in the experiment with SR leukemia is 17%; with RPMI-8226 leukemia it was 21.9%; in the experiment on OVCAR-8 ovarian, 7.65% (active); in the experiment with OVCAR-5 ovarian, 27.5%; with OVCAR-4 ovarian, 48.8%; in the experiment with SK-OV-3 ovarian, 43.7%. Further, the growth in the experiment with IGROV1 ovarian is 16%; in the experiment with OVCAR-3 ovarian it was 12.4%; in the experiment with HS 578T breast, 16.8%; with NCI/ADR-RES ovarian it was 0.109% (active); in the experiment on T-47D breast, 27.8%; in the experiment on BT-549 breast, 20.8%. Further, the growth in the experiment with MDA-MB-435 melanoma was -21.2% (active); with SW-620 colon it was 24.9%; in the experiment with MCF7 breast, 9.94% (active); in the experiment on HCT-116 colon, 7.6% (active); in the experiment with HCC-2998 colon, 15.5%; in the experiment with KM12 colon, 20%.
